# KB-3-1 tox = qHTS assay for MDR1-selective chemotherapeutics: Primary screen using the parental adenocarcinoma cell KB-3-1. KB-3-1 viability, CellTiter-Glo ATP luminescence, 72 h. Potency, µM (highest dose often 46.1 µM), usual class: cytotoxic. 400,000 compounds, 1.4% hits; also: potency is read from the fitted curve at half-maximal effect; nearly all actives have a fitted effect of over 60% in size
#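 KB-3-1 cells, DMEM (no phenol red) + 10% FBS; compound by pin transfer, 72 h, 37 °C. Readout: CellTiter-Glo luminescence after 10 min. Data normalized, curve-fitted.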
# IL1B secr inh = qHTS for Inhibitors of Inflammasome Signaling: IL-1-beta AlphaLISA Primary Screen; AID 743279, 2014; 360,000 compounds, 4.7% hits; activity change, % at 57.5 µM; THP-1 LPS/ATP IL-1B secretion, AlphaLISA, 16 h; hits give low values; in the data active = activity change below about -50%; inconclusive = mostly about -30% to -49%
#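 Secreted IL-1B measured by AlphaLISA bead assay after 16 h compound exposure of THP-1 cells; compounds (final up to 57.5 uM) added 1 h before LPS (250 ng/mL) and ATP (1.25 mM) stimulation; lower signal means less secretion.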
# KB-V1 MDR tox = qHTS assay for MDR1-selective chemotherapeutics: Primary screen using the drug-selected MDR subline cells KB-V1. KB-V1 MDR cells viability, CellTiter-Glo, 72 h. Potency, µM (highest dose often 46.1 µM), most hits filed as cytotoxic. 400,000 compounds, 3.4% hits. AID 1347076, 2019; also: potency is read from the fitted curve at half-maximal effect; nearly all actives have a fitted effect of over 60% in size
#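 In this primary screen, KB-V1 cells overexpressing P-gp are incubated with library compounds (lowest to highest concentration) for 72 h at 37 degrees C before a luminescent ATP viability read.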
# HT1080-NT tox = qHTS for induction of synthetic lethality in tumor cells producing 2HG: qHTS for the HT-1080-NT fibrosarcoma cell line; 360,000 compounds, 1.6% hits; HT-1080-NT fibrosarcoma viability, CellTiter-Glo ATP luminescence, 48 h; Potency, µM (series often up to 46.1 µM), inactives show at the top dose activity, negative = less viability, usual class: cytotoxic;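 also: NT is the 2HG producing partner of a matched IDH1 knockdown line; potency is read from the fitted curve at half-maximal effect; 0% = DMSO-treated cells and -100% = media-only wells without cells; nearly all actives have a fitted effect of over 55% in size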
#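 A 48-hour cytotoxicity screen used HT-1080-NT cells plated 2 hours before compound delivery. ATP-based CellTiter-Glo luminescence measured viability, normalized to DMSO and no-cell controls.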
# HT1080 IDH1KD tx = qHTS for induction of synthetic lethality in tumor cells producing 2HG: qHTS for the HT-1080-IDH1KD cell line; HT-1080 IDH1 knockdown viability, ATP luminescence, 48 h; Potency, µM (titrated, usually from 46.1 µM), for inactives: at the top dose activity, negative = toxicity, actives largely listed as cytotoxic; 360,000 compounds, 2% hits; AID 686971, 2013;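 also: potency is read from the fitted curve at half-maximal effect; 0% = DMSO wells and -100% = cell-free medium wells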
#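 In this qHTS, HT-1080 cells depleted of IDH1 are exposed for 48 h at 37 °C to compound titrations. Toxicity is scored from CellTiter-Glo luminescence, with DMSO as full viability and medium alone as none.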
# * = called active by the depositor; i = inactive; u = inconclusive; x = not tested or not shown; ! = not active in a repeat. An excerpt weighted towards active compounds, which were near 8.8% of everything screened. Unless noted, calls follow the shape of the dose curve; as a rule, active = well fitted curve in the direction sought with a large enough effect; inconclusive = small, poorly fitted or top-dose-only effect, or another doubt; inactive = no such curve, though single readings can be large; an effect the other way counts as inactive or inconclusive. Unless noted, % is scaled to controls: 0 for no effect and ±100 for the full control effect.
SMILES,KB-3-1 tox,IL1B secr inh,KB-V1 MDR tox,HT1080-NT tox,HT1080 IDH1KD tx
CC1(C)C[C@H]2C=C(C=O)[C@]3(C=O)C[C@]3(C)[C@H]2C1,u,-108.0*,i,16.4µM*,11.6µM*
O=c1[nH]c2ccccc2n1C1CCN(C(c2ccccc2OC(F)(F)F)c2nnnn2Cc2ccccc2)CC1 (stereo not drawn),u,-15.8,u,25.9µM*,u
COc1ccc(/C=N\NC(=O)c2cccc(F)c2)cc1COc1ccccc1,i,77.8,u,1.16µM*,0.581µM*
CCC(=NCc1ccc(F)cc1)c1c(O)n(C)c(=O)n(C)c1=O,u,-13.7,14.6µM*,-1.2%,-20.1%
O=c1[nH]c2ccccc2n1C1CCN(C(c2cccs2)c2nnnn2Cc2ccccc2)CC1 (stereo not drawn),u,u,14.6µM*,18.4µM*,16.4µM*
Cc1cc(O)c2c(c1)OC(C)(C)C1=C2CC(C)CC1 (stereo not drawn),i,53.5,i,-5.0%,2.5%
C=CCn1c(O)c(C(CC)=NCCC2=CCCCC2)c(=O)[nH]c1=O,i,30.2,8.91µM*,6.4%,3.1%
CC(/C=N/NC(=O)c1cc(-c2ccncc2)nc2ccccc12)=C\c1ccco1,u,9.7,1.46µM*,0.891µM*,1µM*
CN(C)CC(C(=O)Cc1ccccc1)c1ccccc1 (stereo not drawn),8.2µM*,-96.4*,u,16.4µM*,8.2µM*
CN(C)c1ccc(/C=C/[N+](=O)[O-])cc1,i,-63.6*,i,u,23.1µM*
O=C(O)C1C2CC3CC(C2)CC1(n1ncc(N2CCC4(CC2)OCCO4)c(Cl)c1=O)C3 (stereo not drawn),i,-6.0,i,26.6%,20.0%
COC(=O)C1=C(C)NC(C)=C(C(=O)OC)C1c1ccccc1[N+](=O)[O-],i,0.0,8.2µM*!,u,3.66µM*
COC(=O)C1=C(c2ccc3ccccc3c2)C[C@@H]2CC[C@H]1N2C(=O)NC1CCCCC1,i,9.5,i,2.0%,2.4%
CC(C)(C)c1ccc(C(=O)Nc2ccc(NC(=O)c3ccco3)cc2)cc1,i,6.9,i,10µM*,10µM*
Cc1ccc(C(C)C)c(OCC(=O)N2CCN(CCc3ccncc3)CC2)c1,i,x,i,x,x
O=S1(=O)N(Cc2ccc(F)cc2)CCCN1Cc1ccccc1Cl,i,-7.4,i,-10.8%,2.3%
CNC(=O)Oc1ccc(-c2cn3cc(C)ccc3n2)cc1,i,u,18.4µM*,-11.2%,-28.8%
CCCCCCCCn1sccc1=O,u,-107.2*,i,6.51µM*,8.2µM*
CC(CC(C)(C)N1CC1)=NNC(=O)Nc1cccc2ccccc12,u,-16.7,u,6.8%,0.2%
O=P(Nc1cccnc1)(Oc1ccccc1Cl)Oc1ccccc1Cl,i,-1.1,i,-7.6%,1.1%
CN1C(=O)C(=Cc2sc(=O)n(-c3ccccc3)c2N(C)C)C(=O)N(C)C1=O,u,-97.4*,i,u,u
Cc1cc(C)cc(N2C(=O)NC(=O)/C(=C/c3cccn3-c3ccc(Cl)cc3)C2=O)c1,i,-96.2*,i,u,u
Cc1ccccc1-c1nn2c(=O)cc(CN3CCN(C(=O)COc4ccccc4Cl)CC3)nc2s1,i,x,i,x,x
Cc1cccc(NP(=O)(Oc2ccccc2)Oc2ccccc2)c1C,u,-89.2*,u,u,-18.3%
Cc1ccc(Cl)cc1NC(=O)N(Cc1ccc2c(c1)OCO2)C1CCN(Cc2ccccc2)CC1,i,x,u,x,x
SMILES,KB-3-1 tox,IL1B secr inh,KB-V1 MDR tox,HT1080-NT tox,HT1080 IDH1KD tx
CCC(CO)(C(=O)OC1CC2CCC(C1)N2C)c1ccccc1 (stereo not drawn),i,3.6,i,-2.9%,6.5%
NC(Cc1ccc(C(F)(F)F)cc1)c1csc(Nc2nncc3ccccc23)n1 (stereo not drawn),u,-66.5*,16.4µM*,u,u
C/C(=N\Nc1ccccc1)c1c(O)n(Cc2ccccc2)c(=O)[nH]c1=O,i,-3.7,i,u,u
COC(=O)C1=C(c2cccc(C#N)c2)C[C@@H]2CC[C@H]1N2C(=O)NCCCOC(C)C,i,0.0,i,2.0%,4.6%
CC(O)(CS(=O)(=O)c1ccccc1)C(=O)Nc1cccc(C(F)(F)F)c1 (stereo not drawn),i,0.3,20.6µM*,5.4%,-9.5%
COc1ccc2c3c1O[C@H]1C(=O)CC[C@H]4[C@@H](C2)N(C)CC[C@]314,i,-88.7*,i,-5.2%,-2.7%
CC(C)C12CN3CC(C(C)C)(CN(C1)C3c1cccnc1)C2=O (stereo not drawn),i,6.2,i,1.4%,1.2%
Cc1ccc(C2C(=O)NC(=O)NC2=O)cc1,i,0.3,i,29.4%,16.8%
CNC(=O)Nc1ccc(C(=O)N/N=C\C23CC[C@@H](O)CC2(O)CC[C@@H]2[C@@H]3CCC3(C)C(C4=CC(=O)OC4)CCC23O)cc1 (stereo partly drawn),u,29.7,i,u,u
O=C(Nc1cc(Cl)cc(Cl)c1)N1Cc2ccccc2-n2nncc2C1,i,-19.6,u,-10.3%,11.7%
Fc1ccc(C2=CCN(C(c3cccs3)c3nnnn3CCc3ccccc3)CC2)cc1 (stereo not drawn),i,-60.6*,i,1.0%,-0.5%
C=CCn1c(O)c(C(CC)=NCc2ccc3c(c2)OCO3)c(=O)[nH]c1=O,u,x,u,-23.5%,-19.7%
CCc1nc(SC)ncc1C(=O)Nc1ccc(Cl)cc1C(=O)c1ccccc1,i,x,i,x,x
CCCOC(=O)c1ccc(-[n+]2c(-c3ccccc3)cc(-c3ccccc3)cc2-c2ccccc2)cc1,16.4µM*,-85.5*,i,20.6µM*,11.6µM*
Cc1ccsc1/C=C1\C(=O)NC(=S)N(C)C1=O,i,-94.0*,i,-0.3%,-2.0%
COC(=O)C1=C(c2cccc(OCc3ccccc3)c2)C[C@@H]2CC[C@H]1N2C(=O)NCc1cccc(C(F)(F)F)c1,u,u,i,-4.0%,-7.0%
COc1ccc(NC2=NC(C)(C)CS2)cc1,u,-54.5*,i,24.8%,-2.8%
C=CCC1(CCCCC)C(=O)NC(=S)NC1=O,i,15.1,i,5.0%,13.1%
COc1ccc(C2=CC(c3ccc4c(c3)OCO4)c3c(c4ccccc4oc3=O)O2)cc1OC (stereo not drawn),2.91µM*,-21.0,2.59µM*,u,u
COC(=O)C1=C(c2ccc(OC)c(OC)c2)C[C@@H]2CC[C@H]1N2C(=O)N1CCC(O)CC1,i,10.7,i,15.2%,15.2%
CC(C)(OOC1(c2ccccc2)NC(=O)c2ccccc21)c1ccccc1 (stereo not drawn),i,0.0,i,-25.5%,-12.1%
NC(Cc1ccc(Cl)cc1)c1csc(Nc2ncccn2)n1 (stereo not drawn),u,u,u,18.4µM*,5.8µM*

# Bioassay records as filed in PubChem.
